# DUSP3 inh = blocks human VHR1 dual specificity phosphatase. recombinant VHR phosphatase, pNPP absorbance. P51452. actives 0.52% (n = 290,000). inhibition, % at 13.3 µM; in the data active = inhibition above about 50%
# Target sequence (P51452 whole entry, looked up): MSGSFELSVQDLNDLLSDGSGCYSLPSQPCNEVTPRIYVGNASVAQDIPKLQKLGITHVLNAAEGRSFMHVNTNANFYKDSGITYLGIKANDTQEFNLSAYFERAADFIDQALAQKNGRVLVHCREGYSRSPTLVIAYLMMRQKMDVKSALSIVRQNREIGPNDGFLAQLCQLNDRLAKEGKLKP
# MazF activator = activators of E. coli MazEF toxin-antitoxin RNase. P0AE70. FAM/BHQ RNA-DNA oligo cleavage fluorescence, 5 h. activation, % at 20 µM. actives 0.32% (n = 350,000). AID 504720; in the data active = activation above about 50%
# Target sequence (P0AE70 whole entry, looked up): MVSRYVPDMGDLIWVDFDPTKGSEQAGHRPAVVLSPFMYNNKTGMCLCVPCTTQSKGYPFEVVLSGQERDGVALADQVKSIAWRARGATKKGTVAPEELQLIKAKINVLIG
# PfHsp40 yeast = rescue of PfHsp40-mediated yeast toxicity | actives 0.68% (n = 340,000) | growth rescue, % at 12.5 µM | AID 504582 | S. cerevisiae expressing PfHsp40, growth rescue, ATP luminescence; in the data active = growth rescue above about 28%, passing the limit was not always enough;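 also: yeast W303a lacking pdr1 and pdr3 grown in galactose medium; growth measured after three days at 30 °C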
# BJeLR viability = kills HRASV12-expressing BJeLR cells; actives 0.17% (n = 300,000); inhibition, % (no concentration beside the values); BJeLR (HRASV12) viability, CellTiter-Glo ATP luminescence, 48 h; in the data active = inhibition above about 50%
# BH1578 lux ind = induces V. cholerae light production without autoinducers; V. cholerae BH1578 lux reporter, luminescence, 6 h; activation, % at 18.7 µM; actives 0.16% (n = 350,000); in the data active = activation mostly above about 9.7%, no sharp cut-off
# 3CLpro inhibitor = SARS-CoV 3CLpro protease inhibition. AID 1706. recombinant SARS-CoV 3CLpro, quenched FRET peptide cleavage. inhibition, % at 6 µM. P0C6X7. actives 0.14% (n = 290,000); in the data active = inhibition above about 12%
# Active calls of the source: *; i = inactive; · = not tested or not shown. Most compounds without a hit are left out; they make up all but 1.7% or so of the library.
SMILES,DUSP3 inh,MazF activator,PfHsp40 yeast,BJeLR viability,BH1578 lux ind,3CLpro inhibitor
CCCCCCCCNC(=O)/C(C#N)=C/c1ccccc1[N+](=O)[O-],12,122*,355*,1,0,-1
CCC1(C)OC(c2ccccc2)=C/C(=C/C=C2C(=O)NC(=O)NC2=O)O1 (configuration not stated),-6,67*,0,6,0,-7
Oc1ccccc1Nc1nc(NCc2ccccc2)c2ccccc2n1,13,57*,0,8,0,1
CCOC(=O)c1ccc(NC(=O)C2(c3ccc(OC)cc3)CCOCC2)cc1,21,60*,3,0,i,-6
C=CCOc1ccccc1/C=N/NC(=O)Cc1ccc(C)cc1,23,1,0,-9,0,-1
O=C(COC(=O)CNC(=O)c1ccccc1)NCCc1ccccc1,12,7,-1,-8,0,-3
Cc1cc(C(=O)OCC(=O)N(C)c2ccccc2)c(C)o1,·,2,-1,·,-3,·
O=C(O)C1=NN(c2ccccc2)C(=O)C1,9,4,7,9,-3,11
CNS(=O)(=O)c1cccc(C(=O)Nc2cccnc2)c1,56*,-16,0,-4,i,-4
O=c1[nH]c(O)c(/C=C2\C=Nc3ccc(OCc4ccccc4)cc32)c(=O)[nH]1,1,847*,1,-6,1,-1
CC(=O)C1=C(C)Nc2ncnn2C1c1ccc(O)cc1 (configuration not stated),58*,4,-1,5,i,-3
CCCNC(=S)N1CCN(c2nc(C)nc3sc4c(c23)CCCC4)CC1,2,-5,32*,2,0,0
Cc1cccc(Nc2nc(-c3ccncc3)cs2)c1,51*,7,0,5,i,-2
CCOC(=O)c1sc2c(c1C)c(=O)n(CCO)c(=O)n2Cc1ccccc1,21,13,0,-12,-1,4
CNC(=O)C1=C(C)NC(=S)NC1c1cc2c(cc1OC)CCCC2 (configuration not stated),6,-1,0,0,i,4
Cc1ccc(NC(=O)NC(=O)COc2c(F)c(F)cc(F)c2F)c(C)c1,·,-2,0,·,-3,·
COc1ccc(-c2c([C@H]3[C@@H]4C=CCC[C@@]4(C)C(=O)N3Cc3ccccc3)ccc3ccccc23)cc1OC,4,-2,44*,-5,-4,·
CCCn1c(-c2cccs2)nc2c1c(=O)[nH]c(=O)n2Cc1ccccc1,6,83*,-1,-2,-2,-3
O=C(CC(=O)c1ccccc1)CS(=O)(=O)c1ccccc1,·,5,60*,·,-1,·
Cc1cc(NC(=O)COC(=O)CC2CCCC2)c([N+](=O)[O-])cc1C,20,-5,-2,-6,i,0
Cc1ccc(S(=O)(=O)NCCCCCC(=O)NC(C)(C)CO)cc1,21,-2,51*,-3,i,-7
Cc1ccc(CN=c2c([N+](=O)[O-])nn(-c3ccc(Cl)cc3)n2O)cc1,-14,3,52*,26,i,3
CN(C)CCCNc1c2ccccc2nc2ccccc12,24,-1,1,69*,0,1
COc1ccc(/C=C/c2ccc3cccc(O)c3n2)c(OC)c1OC,10,0,33*,8,3,-2
O=C(N/N=C/c1cccnc1)c1ccc(NC(=O)C(c2ccccc2)c2ccccc2)cc1,8,61*,-2,106*,0,-3
SMILES,DUSP3 inh,MazF activator,PfHsp40 yeast,BJeLR viability,BH1578 lux ind,3CLpro inhibitor
Cc1cc(=O)oc2cc(NC(=O)c3cc(F)ccc3F)ccc12,·,10,0,·,i,·
CC(C)C(NC(=O)c1c(F)cccc1F)C(=O)N1CCN(S(=O)(=O)/C=C/c2ccccc2)CC1 (configuration not stated),·,2,1,·,i,·
Nc1c(C(=O)Nc2ccccc2)sc2nc3c(c(-c4ccco4)c12)CCCC3,33,-10,-1,5,i,3
CC1(C(=O)NS(=O)(=O)c2ccc(C#N)cc2)CCN1C(=O)CC1CC1 (configuration not stated),·,·,·,·,i,·
C[C@@H]1O[C@@H]1P(=O)(O)O,·,9,12,·,-1,·
N=c1c(S(=O)(=O)c2ccc(Cl)cc2)cc2c(=O)n3ccccc3nc2n1Cc1cccnc1,-17,81*,-2,-9,-1,2
CCCc1nc(SCC(=O)N2CCC(Cc3ccccc3)CC2)c2c(=O)n(C)c(=O)n(C)c2n1,7,1,184*,-28,1,-3
Cc1ccc(C(=O)NC2CC3CCCC(C2)N3Cc2ccccc2)cc1 (configuration not stated),53*,6,0,0,0,2
Cc1sc(NC(=O)COc2cccc(-n3cnnn3)c2)c(C#N)c1C,3,120*,2,-6,i,3
O=C(CCCc1nc2ccccc2s1)Nc1ccccc1,13,-1,-1,1,0,-1
CC(=O)Nc1sc(C)c(C)c1C(=O)OCC(=O)NC(C)c1ccccc1 (configuration not stated),·,4,-1,·,-2,·
O=c1oc2ccccc2c2c1SC(C(F)(F)F)C2 (configuration not stated),56*,2,-1,3,8,5
CS(=O)(=O)/C(C#N)=C\c1cnc(S(=O)(=O)c2ccccc2)s1,-5,·,·,20,·,-2
CN(C)c1ccc(/C=N/N(CCC#N)C2=NS(=O)(=O)c3ccccc32)cc1,10,140*,-1,-6,1,-2
CC(=O)Nc1cc2c3c(c1)CCN3C(=O)CC2,56*,-16,-1,-9,0,-2
CCOC(=O)N1c2ccccc2Sc2ccccc21,20,-6,1,-5,1,6
CC(C)(C)c1ccc(C(=O)NC(=S)NNC(=O)c2cccs2)cc1,-11,3,465*,15,0,-1
Cc1ccc2c(CN3CC(C)CC(C)C3)cc(=O)oc2c1C (configuration not stated),6,5,1,2,i,-3
COc1cc(/C=C2/SC(=S)N(Cc3ccccc3)C2=O)ccc1OCC(=O)O,2,-6,9,-6,1,-2
COc1cccc(C(=O)N/N=C(/c2ccccc2)c2ccccn2)c1,30,8,324*,88*,i,-5

# Screens (PubChem BioAssay)
